The results in this text go back to article PMC7862700, “An all-to-all approach to the identification of sequence-specific readers for epigenetic DNA modifications on cytosine”.

What all share (experiment): DAPPL (digital affinity profiling via proximity ligation, sequencing); 10 mM Tris-HCl pH 7.5, 50 mM NaCl, 1 mM DTT, 4% glycerol, room temperature, 30 min; GST-TFs on glutathione beads, 16-mer random dsDNA library, 0.1% formaldehyde crosslink after washing; high values mean tight binding
The target in one experiment is T1, FLI1 (Homo sapiens, UniProt Q01543 1-452).
T1 sequence: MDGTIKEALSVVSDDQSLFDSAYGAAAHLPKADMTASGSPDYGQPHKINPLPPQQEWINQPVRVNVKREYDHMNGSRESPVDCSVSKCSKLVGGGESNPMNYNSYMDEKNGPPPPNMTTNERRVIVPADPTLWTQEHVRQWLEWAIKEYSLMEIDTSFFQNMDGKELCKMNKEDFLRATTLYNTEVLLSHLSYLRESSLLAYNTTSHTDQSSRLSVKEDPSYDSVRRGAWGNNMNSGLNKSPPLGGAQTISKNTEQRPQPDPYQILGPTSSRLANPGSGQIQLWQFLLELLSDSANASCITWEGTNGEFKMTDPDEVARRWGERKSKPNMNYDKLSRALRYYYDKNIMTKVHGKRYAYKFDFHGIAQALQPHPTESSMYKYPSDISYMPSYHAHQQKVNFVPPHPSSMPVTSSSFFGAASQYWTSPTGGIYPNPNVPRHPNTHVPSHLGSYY
As to conditions: protein: recombinant; tags: N-terminal GST; dsDNA, one strand shown. The method, boiled down: (§1)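 Beads coated with glutathione captured GST-fused human transcription factors that had been expressed in yeast, and the factors were then given DNA barcodes and pooled with a tag-only sample. The pools were incubated with 200 nmole of a random double-stranded 16-mer DNA library in Tris/NaCl/DTT/glycerol buffer for 30 min at room temperature, washed, crosslinked with 0.1% formaldehyde and proximity-ligated with BsaI/T4 ligase at 37 °C for 1 h. PCR amplification and Illumina NextSeq500 sequencing came last. Binding signal is each hexamer's read frequency for a factor divided by its frequency for the tag-only sample.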

The target in a further experiment is T2, ERG (Homo sapiens, UniProt P11308 1-479).
T2 sequence: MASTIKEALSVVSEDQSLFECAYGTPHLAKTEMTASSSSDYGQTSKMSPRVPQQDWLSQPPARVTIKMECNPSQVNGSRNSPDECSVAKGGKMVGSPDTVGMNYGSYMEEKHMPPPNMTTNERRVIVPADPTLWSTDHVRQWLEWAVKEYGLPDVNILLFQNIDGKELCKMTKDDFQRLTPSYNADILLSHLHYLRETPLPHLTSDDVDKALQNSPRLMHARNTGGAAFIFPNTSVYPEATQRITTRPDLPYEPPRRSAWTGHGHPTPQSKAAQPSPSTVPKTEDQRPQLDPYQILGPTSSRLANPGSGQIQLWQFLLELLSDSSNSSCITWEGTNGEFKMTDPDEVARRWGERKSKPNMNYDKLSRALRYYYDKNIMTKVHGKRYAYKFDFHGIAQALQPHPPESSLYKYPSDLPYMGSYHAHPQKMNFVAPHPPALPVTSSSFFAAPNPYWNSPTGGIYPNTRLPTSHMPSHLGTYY
The following applies: protein: recombinant; tags: N-terminal GST; dsDNA, one strand shown. A digest of the protocol: as §1

For a further experiment, the target named is ELF1 (Homo sapiens, UniProt P32519 1-619). The following applies: protein: recombinant; tags: N-terminal GST; dsDNA, one strand shown. The method, boiled down: as §1
The target in a further experiment is T3, EHF (Homo sapiens, UniProt Q9NZC4 1-300).
T3 sequence: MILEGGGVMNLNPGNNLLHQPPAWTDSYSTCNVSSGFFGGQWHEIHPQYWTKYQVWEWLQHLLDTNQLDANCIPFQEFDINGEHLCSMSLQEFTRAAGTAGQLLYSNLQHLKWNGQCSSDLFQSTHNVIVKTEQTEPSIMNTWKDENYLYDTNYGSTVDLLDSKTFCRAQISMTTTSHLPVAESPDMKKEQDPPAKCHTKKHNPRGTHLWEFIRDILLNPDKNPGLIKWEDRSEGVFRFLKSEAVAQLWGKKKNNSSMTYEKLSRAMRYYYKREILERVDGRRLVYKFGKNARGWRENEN
The following applies: protein: recombinant; tags: N-terminal GST; dsDNA, one strand shown. The method, boiled down:
as §1

For a further experiment, the target named is SPI1 (Homo sapiens, UniProt P17947 1-270). The following applies: protein: recombinant; tags: N-terminal GST; dsDNA, one strand shown. The method, boiled down: as §1
The next experiment has as its target SPIB (Homo sapiens, UniProt Q01892 1-262). The following applies: protein: recombinant; tags: N-terminal GST; dsDNA, one strand shown. A digest of the protocol: as §1
The target of a further experiment is ETV5 (Homo sapiens, UniProt P41161 1-510). As to conditions: protein: recombinant; tags: N-terminal GST; dsDNA, one strand shown. A digest of the protocol:
as §1

The next experiment addresses HSF1 (Homo sapiens, UniProt Q00613 1-529). The following applies: protein: recombinant; tags: N-terminal GST; chain copies: 3; dsDNA, one strand shown. A digest of the protocol:
as §1

Another experiment addresses T4, SPIC (Homo sapiens, UniProt Q8N5J4 1-248).
T4 sequence: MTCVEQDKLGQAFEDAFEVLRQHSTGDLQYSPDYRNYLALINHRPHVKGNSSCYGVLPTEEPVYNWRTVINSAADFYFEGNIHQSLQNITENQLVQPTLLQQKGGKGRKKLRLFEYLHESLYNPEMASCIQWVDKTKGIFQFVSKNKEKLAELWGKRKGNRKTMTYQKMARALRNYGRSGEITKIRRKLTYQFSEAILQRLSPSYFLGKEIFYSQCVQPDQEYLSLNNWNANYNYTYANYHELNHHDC
As to conditions: protein: recombinant; tags: N-terminal GST; dsDNA, one strand shown. A digest of the protocol:
as §1

The target in a further experiment is ELF4 (Homo sapiens, UniProt Q99607 1-663). The following applies: protein: recombinant; tags: N-terminal GST; dsDNA, one strand shown. The method, boiled down:
as §1

Another experiment concerns the target T5, ELK4 (Homo sapiens, UniProt P28324-2 1-405).
T5 sequence: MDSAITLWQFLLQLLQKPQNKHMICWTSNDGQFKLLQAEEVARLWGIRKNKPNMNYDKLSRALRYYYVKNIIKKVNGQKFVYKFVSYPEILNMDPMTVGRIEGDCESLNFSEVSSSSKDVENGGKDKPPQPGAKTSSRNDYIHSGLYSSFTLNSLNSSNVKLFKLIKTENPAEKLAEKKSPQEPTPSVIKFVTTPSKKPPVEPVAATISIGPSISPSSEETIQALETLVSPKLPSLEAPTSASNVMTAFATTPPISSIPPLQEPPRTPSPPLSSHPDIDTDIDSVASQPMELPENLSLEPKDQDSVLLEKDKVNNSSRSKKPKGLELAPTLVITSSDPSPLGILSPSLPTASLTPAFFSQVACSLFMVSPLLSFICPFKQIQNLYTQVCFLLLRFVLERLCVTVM
The following applies: protein: recombinant; tags: N-terminal GST; dsDNA, one strand shown. A digest of the protocol: as §1

Another experiment addresses T6, ETV2 (Homo sapiens, UniProt O00321 1-342).
T6 sequence: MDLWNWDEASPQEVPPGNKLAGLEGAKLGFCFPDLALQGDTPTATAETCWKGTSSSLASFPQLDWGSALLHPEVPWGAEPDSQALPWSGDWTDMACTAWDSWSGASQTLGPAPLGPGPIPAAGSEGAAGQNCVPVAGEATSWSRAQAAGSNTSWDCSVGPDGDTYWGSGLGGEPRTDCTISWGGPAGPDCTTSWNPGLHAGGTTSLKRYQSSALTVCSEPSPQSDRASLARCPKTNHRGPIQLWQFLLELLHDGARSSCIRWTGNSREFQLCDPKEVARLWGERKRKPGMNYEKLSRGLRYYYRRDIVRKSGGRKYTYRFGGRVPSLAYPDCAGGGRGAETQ
As to conditions: protein: recombinant; tags: N-terminal GST; dsDNA, one strand shown. A digest of the protocol: as §1

A further experiment addresses CRX (Homo sapiens, UniProt O43186 1-299). The following applies: protein: recombinant; tags: N-terminal GST; dsDNA, one strand shown. The method, boiled down: as §1
Another experiment addresses ETV1 (Homo sapiens, UniProt P50549 1-477). As to conditions: protein: recombinant; tags: N-terminal GST; dsDNA, one strand shown. A digest of the protocol:
as §1

Sequence of HSF1 (Q00613 whole entry): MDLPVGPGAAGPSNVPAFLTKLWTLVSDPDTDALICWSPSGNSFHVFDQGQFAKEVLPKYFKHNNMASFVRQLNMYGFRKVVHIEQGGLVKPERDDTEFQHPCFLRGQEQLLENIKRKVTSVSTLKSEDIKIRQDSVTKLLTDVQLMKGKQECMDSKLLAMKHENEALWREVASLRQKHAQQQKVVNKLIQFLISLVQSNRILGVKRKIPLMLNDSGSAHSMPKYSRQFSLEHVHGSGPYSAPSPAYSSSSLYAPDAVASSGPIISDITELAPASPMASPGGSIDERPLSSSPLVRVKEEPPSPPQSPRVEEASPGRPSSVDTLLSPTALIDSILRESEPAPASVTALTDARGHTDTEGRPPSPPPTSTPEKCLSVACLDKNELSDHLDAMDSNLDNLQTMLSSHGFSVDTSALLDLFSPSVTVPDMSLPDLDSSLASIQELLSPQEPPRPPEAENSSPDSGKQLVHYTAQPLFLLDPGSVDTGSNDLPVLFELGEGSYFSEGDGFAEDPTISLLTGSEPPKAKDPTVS
Sequence of ELF4 (Q99607 whole entry): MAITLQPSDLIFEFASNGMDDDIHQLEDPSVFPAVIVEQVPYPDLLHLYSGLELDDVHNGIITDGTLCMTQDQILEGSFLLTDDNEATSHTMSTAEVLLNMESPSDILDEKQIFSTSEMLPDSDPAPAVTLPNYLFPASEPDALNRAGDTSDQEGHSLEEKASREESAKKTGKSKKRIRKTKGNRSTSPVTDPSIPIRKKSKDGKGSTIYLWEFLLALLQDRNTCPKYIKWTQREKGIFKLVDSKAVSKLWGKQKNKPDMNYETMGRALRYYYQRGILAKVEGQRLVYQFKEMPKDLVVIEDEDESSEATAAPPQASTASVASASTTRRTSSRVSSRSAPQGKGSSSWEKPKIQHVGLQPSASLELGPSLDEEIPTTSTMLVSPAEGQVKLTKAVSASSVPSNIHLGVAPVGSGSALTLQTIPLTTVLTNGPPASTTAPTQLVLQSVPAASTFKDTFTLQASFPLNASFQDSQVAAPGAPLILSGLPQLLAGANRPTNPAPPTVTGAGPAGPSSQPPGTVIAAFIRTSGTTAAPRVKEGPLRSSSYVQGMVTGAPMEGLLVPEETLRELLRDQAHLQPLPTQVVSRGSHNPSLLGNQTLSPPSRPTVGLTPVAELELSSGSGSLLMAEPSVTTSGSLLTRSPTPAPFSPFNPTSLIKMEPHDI
Sequence of CRX (O43186 whole entry): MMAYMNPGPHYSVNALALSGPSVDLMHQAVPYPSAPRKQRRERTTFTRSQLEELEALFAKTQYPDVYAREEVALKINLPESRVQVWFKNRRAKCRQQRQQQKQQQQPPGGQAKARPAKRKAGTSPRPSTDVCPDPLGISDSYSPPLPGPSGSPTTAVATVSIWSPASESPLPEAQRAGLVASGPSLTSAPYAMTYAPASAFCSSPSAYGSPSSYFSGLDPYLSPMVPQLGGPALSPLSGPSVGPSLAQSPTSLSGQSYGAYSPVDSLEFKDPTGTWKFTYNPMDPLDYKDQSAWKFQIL
Sequence of ETV5 (P41161 whole entry): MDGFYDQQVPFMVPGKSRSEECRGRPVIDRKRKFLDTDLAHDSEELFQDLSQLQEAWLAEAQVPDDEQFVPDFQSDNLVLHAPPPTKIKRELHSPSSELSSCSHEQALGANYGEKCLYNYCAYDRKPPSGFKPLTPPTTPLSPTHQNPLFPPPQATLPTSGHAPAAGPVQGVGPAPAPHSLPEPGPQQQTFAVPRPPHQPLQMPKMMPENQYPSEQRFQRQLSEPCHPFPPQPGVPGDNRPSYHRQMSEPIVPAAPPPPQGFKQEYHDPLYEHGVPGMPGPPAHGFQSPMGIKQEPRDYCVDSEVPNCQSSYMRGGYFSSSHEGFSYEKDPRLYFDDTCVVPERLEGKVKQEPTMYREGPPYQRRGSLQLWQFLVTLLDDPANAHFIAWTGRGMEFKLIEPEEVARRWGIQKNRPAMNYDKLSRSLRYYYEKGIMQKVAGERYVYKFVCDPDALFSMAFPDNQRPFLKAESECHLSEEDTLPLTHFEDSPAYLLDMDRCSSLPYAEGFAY
Sequence of ELF1 (P32519 whole entry): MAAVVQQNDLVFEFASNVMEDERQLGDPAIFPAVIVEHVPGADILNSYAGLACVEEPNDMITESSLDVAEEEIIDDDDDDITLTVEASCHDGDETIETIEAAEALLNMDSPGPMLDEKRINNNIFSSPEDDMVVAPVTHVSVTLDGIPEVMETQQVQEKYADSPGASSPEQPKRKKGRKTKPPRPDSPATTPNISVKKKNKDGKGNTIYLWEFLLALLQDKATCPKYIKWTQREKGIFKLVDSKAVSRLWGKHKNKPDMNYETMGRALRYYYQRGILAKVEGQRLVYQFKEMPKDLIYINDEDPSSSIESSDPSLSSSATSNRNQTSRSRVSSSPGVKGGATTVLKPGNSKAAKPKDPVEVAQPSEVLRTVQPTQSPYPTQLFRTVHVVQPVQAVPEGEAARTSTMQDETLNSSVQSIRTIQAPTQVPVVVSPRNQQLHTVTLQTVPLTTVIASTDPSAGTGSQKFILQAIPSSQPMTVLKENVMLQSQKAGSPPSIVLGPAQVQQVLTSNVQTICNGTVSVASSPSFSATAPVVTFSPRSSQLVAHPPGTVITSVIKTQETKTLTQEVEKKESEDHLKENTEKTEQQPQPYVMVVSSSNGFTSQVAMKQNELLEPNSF
Sequence of SPIB (Q01892 whole entry): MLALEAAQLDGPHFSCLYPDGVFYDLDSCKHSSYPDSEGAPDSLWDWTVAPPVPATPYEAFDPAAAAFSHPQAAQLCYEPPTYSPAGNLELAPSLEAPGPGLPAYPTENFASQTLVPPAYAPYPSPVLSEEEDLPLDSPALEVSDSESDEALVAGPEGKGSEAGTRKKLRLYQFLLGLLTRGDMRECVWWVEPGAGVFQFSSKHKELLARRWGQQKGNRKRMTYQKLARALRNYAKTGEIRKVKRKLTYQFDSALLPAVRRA
Sequence of ETV1 (P50549 whole entry): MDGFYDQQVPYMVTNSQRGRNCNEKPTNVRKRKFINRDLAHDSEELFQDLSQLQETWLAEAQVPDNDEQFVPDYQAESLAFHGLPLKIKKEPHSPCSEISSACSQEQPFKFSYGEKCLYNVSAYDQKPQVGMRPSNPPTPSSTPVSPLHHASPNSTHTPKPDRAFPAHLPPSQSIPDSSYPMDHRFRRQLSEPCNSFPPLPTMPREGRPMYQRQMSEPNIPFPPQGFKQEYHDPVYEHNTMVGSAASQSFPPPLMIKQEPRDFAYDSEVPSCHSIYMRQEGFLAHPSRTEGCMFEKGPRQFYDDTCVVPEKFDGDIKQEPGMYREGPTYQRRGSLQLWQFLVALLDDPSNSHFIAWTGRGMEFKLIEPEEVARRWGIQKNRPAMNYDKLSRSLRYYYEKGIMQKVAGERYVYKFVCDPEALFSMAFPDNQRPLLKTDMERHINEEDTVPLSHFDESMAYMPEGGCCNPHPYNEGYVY

For the sequence GAAAGA, the binding signal is 1.01 fold enrichment (6-mer frequency, TF over GST control) in the experiment with FLI1; 1.02 fold enrichment (6-mer frequency, TF over GST control) with ERG; 1.08 fold enrichment (6-mer frequency, TF over GST control) with ELF1; 1.01 fold enrichment (6-mer frequency, TF over GST control) with EHF; 1.14 fold enrichment (6-mer frequency, TF over GST control) with SPI1; 1.02 fold enrichment (6-mer frequency, TF over GST control) with SPIB. For the same sequence, the binding signal is 1.04 fold enrichment (6-mer frequency, TF over GST control) in the experiment with ETV5; 1.4 fold enrichment (6-mer frequency, TF over GST control) with HSF1; 1.05 fold enrichment (6-mer frequency, TF over GST control) with SPIC; 1.07 fold enrichment (6-mer frequency, TF over GST control) in the experiment with ELF4; 1.01 fold enrichment (6-mer frequency, TF over GST control) with ELK4; 1.07 fold enrichment (6-mer frequency, TF over GST control) in the experiment with ETV2. Besides, the binding signal was 1.01 fold enrichment (6-mer frequency, TF over GST control) in the experiment with CRX and 1.03 fold enrichment (6-mer frequency, TF over GST control) with ETV1.
